Drawing on PubChem BioAssay (NCATS), this text covers Potency and outcome for seven molecules.

A short description of assay [1]: NS1 protein of Zika virus - qHTS assay to identify small molecule inhibitors in human HEK 293 cells (AID 1347053). Further: series mostly up to about 46 µM; nearly all actives have a fitted effect of over 55% in size. The essentials:
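HEK 293; 20 h pre-culture, 37 C/5% CO2; cpd 1 h pre-infection; ZIKV MR766, MOI = 0.5, 24 h, 37 C; TR-FRET NS1 readout (two anti-NS1 Abs); norm. to no-virus vs infected.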

Assay [2] has as its target T1, Tyrosine-protein phosphatase non-receptor type substrate 1 (Homo sapiens) + Leukocyte surface antigen CD47 (Homo sapiens) (UniProt P78324+Q08722). Description: CD47-SIRPalpha protein protein interaction - HTRF assay qHTS validation (AID 1347058; active means well fitted curve in the direction sought with a large enough effect in the signal ratio, not every such curve was filed as active; the % refers to the signal ratio;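 further: recombinant soluble extracellular CD47 with His tag and biotinylated SIRPalpha domains; series mostly up to about 38 µM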). The essentials:
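TR-FRET read (Ch1/Ch2 ratio) of soluble extracellular CD47 and Avi-biotinylated SIRPalpha domains in PBS pH 7.4 with 0.05% IGEPAL; 7-point compound titration. Sequential 30 min room-temperature steps; non-biotinylated SIRPalpha as control inhibitor.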
For orientation: TR-FRET usually uses a lanthanide donor and a delayed reading to cut background.

In assay [3] the target is T1, Tyrosine-protein phosphatase non-receptor type substrate 1 (Homo sapiens) + Leukocyte surface antigen CD47 (Homo sapiens). Description: CD47-SIRPalpha protein protein interaction - Alpha assay qHTS validation (AID 1347059).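 Further: bead proximity luminescence from CD47 binding SIRPalpha after compound preincubation with SIRPalpha.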 The essentials: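 Binding is measured by AlphaScreen proximity: Ni-NTA acceptor beads capture His-CD47, streptavidin donor beads capture biotin-SIRPalpha. Each of three additions (SIRPalpha with compound, CD47, beads) incubates 30 min at room temperature protected from light.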
For orientation: qHTS replaces the single test concentration by a dilution series.

Assay [4] has as its target Parathyroid hormone/parathyroid hormone-related peptide receptor (Homo sapiens) (UniProt Q03431). Description: qHTS for PTHR1 Agonists: Optimization Screen against the NCGC LOPAC library (AID 1347079).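 Further: GloSensor cAMP luminescence in HEK-293 GP2 cells expressing human PTHR1 with IBMX.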 In short, it runs like this: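 Agonist readout: GloSensor cAMP luminescence, read after 15 min at room temperature. HEK-293-derived GP2 line carries PTHR1; compounds tested as a titration for 1 hr at 37C in presence of IBMX. M-PTH (1-15) served as control.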

The nature of assay [5]: qHTS of pediatric cancer cell lines to identify multiple opportunities for drug repurposing: Primary screen for TC32 cells (AID 1347089). Further: nearly all actives have a fitted effect of over 60% in size. In short, it runs like this:
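Luminescent CellTiter-Glo read-out of metabolically active TC32 cells after 48 h compound exposure. Primary: MIPE 11-point, 0.78 nM–46 µM; NPC 8-point, 0.59 nM–46 µM. Confirmatory: 11-point dilutions.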

Assay [6] in a line: qHTS of pediatric cancer cell lines to identify multiple opportunities for drug repurposing: Primary screen for DAOY cells (AID 1347090). Further: series mostly up to about 46 µM; nearly all actives have a fitted effect of over 55% in size. The essentials: (§1)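 Cell viability, CellTiter-Glo luminescence; 500-1,000 cells/well, 8- or 11-point titration, 48 h compound exposure at 37 degrees C, 5% CO2. Controls: DMSO neutral, bortezomib 2.3 µM final as positive.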
Assay [7] can be described thus: qHTS of pediatric cancer cell lines to identify multiple opportunities for drug repurposing: Primary screen for SJ-GBM2 cells (AID 1347091). The essentials:
as §1

Assay [8] can be described thus: qHTS of pediatric cancer cell lines to identify multiple opportunities for drug repurposing: Primary screen for A673 cells (AID 1347092). Further: nearly all actives have a fitted effect of over 45% in size. The essentials: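 A673 cells (500-1,000 cells/well in growth media) were pre-incubated 5 h at 37 degrees C, then exposed to compounds for 48 h. Viability was read as CellTiter-Glo luminescence; concentration-response curves came directly from the primary screen.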

Assay [9] is described as follows: qHTS of pediatric cancer cell lines to identify multiple opportunities for drug repurposing: Primary screen for SK-N-MC cells (AID 1347093). Further: series mostly up to about 46 µM. The essentials:
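Metabolically active cells were quantified by ATP-dependent luminescence (CellTiter-Glo, 15 min at room temperature) following 48 h treatment. Cells had been plated at 500-1,000 per well and settled for 5 h beforehand.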

A short description of assay [10]: qHTS of pediatric cancer cell lines to identify multiple opportunities for drug repurposing: Primary screen for BT-37 cells (AID 1347094). Further: series mostly up to about 57 µM. The essentials:
(§2)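 500-1,000 cells/well; 5 h pre-incubation 37 °C/5% CO2; compound pinned; 48 h; CellTiter-Glo, 15 min RT; luminescence. MIPE 11-pt from 0.78 nM, NPC 8-pt from 0.59 nM final. Bortezomib 2.3 µM final as positive control.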

Assay [11] can be described thus: qHTS of pediatric cancer cell lines to identify multiple opportunities for drug repurposing: Primary screen for NB-EBc1 cells (AID 1347095). In short, it runs like this: as §2
The nature of assay [12]: qHTS of pediatric cancer cell lines to identify multiple opportunities for drug repurposing: Primary screen for U-2 OS cells (AID 1347096). Further: nearly all actives have a fitted effect of over 50% in size. In short, it runs like this:
(§3)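 Cells (500-1,000/well) rested 5 h, then received compounds for 48 h; metabolically active cells were measured by CellTiter-Glo luminescence. Final concentrations spanned up to 46 µM (MIPE, 11-point) or 0.59 nM-46 µM (NPC, 8-point) in primary screens, 11-point in follow-ups.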

Assay [13] in a line: qHTS of pediatric cancer cell lines to identify multiple opportunities for drug repurposing: Primary screen for NB1643 cells (AID 1347099). Further: nearly all actives have a fitted effect of over 50% in size. In short, it runs like this: as §2
A short description of assay [14]: qHTS of pediatric cancer cell lines to identify multiple opportunities for drug repurposing: Primary screen for LAN-5 cells (AID 1347100). The essentials: as §3
A short description of assay [15]: qHTS of pediatric cancer cell lines to identify multiple opportunities for drug repurposing: Primary screen for BT-12 cells (AID 1347101). Further: nearly all actives have a fitted effect of over 25% in size. The essentials: as §3
Assay [16] in a line: qHTS of pediatric cancer cell lines to identify multiple opportunities for drug repurposing: Primary screen for Rh18 cells (AID 1347102). Further: nearly all actives have a fitted effect of over 65% in size. In short, it runs like this:
as §3

The nature of assay [17]: qHTS of pediatric cancer cell lines to identify multiple opportunities for drug repurposing: Primary screen for OHS-50 cells (AID 1347103). Further: nearly all actives have a fitted effect of over 40% in size. Further: potency means the concentration at half of the fitted maximal effect. The essentials: as §3
Assay [18] is described as follows: qHTS of pediatric cancer cell lines to identify multiple opportunities for drug repurposing: Primary screen for Saos-2 cells (AID 1347097). Further: nearly all actives have a fitted effect of over 40% in size. In short, it runs like this: as §2
Assay [19] can be described thus: qHTS of pediatric cancer cell lines to identify multiple opportunities for drug repurposing: Primary screen for SK-N-SH cells (AID 1347098). Further: nearly all actives have a fitted effect of over 65% in size. The essentials:
as §3

For assay [20], the target named is T1, Tyrosine-protein phosphatase non-receptor type substrate 1 (Homo sapiens) + Leukocyte surface antigen CD47 (Homo sapiens). Description: CD47-SIRPalpha protein protein interaction - LANCE assay qHTS validation (AID 1347057; active means well fitted curve in the direction sought with a large enough effect in the signal ratio, with a control signal flat, not every such curve was filed as active; the % refers to the signal ratio; further: series mostly up to about 38 µM). The essentials:
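First, His-tagged CD47 and Eu-labelled anti-His antibody met the compound for 30 min; next, site-specifically biotinylated SIRPalpha was added for 30 min; finally streptavidin-APC was added before reading the TR-FRET ratio.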

Each structure is given as a SMILES string. Results filed as inconclusive are left out. Active and inactive are the calls of the source. Unless noted, the call rests on the fitted dose curve; in most records, active means well fitted curve in the direction sought with a large enough effect; inconclusive means small, poorly fitted or top-dose-only effect, or another doubt; inactive means no such curve, though single readings can be large; an effect the other way counts as inactive or inconclusive.

Sequence of Parathyroid hormone/parathyroid hormone-related peptide receptor (Homo sapiens) (Q03431 whole entry, looked up): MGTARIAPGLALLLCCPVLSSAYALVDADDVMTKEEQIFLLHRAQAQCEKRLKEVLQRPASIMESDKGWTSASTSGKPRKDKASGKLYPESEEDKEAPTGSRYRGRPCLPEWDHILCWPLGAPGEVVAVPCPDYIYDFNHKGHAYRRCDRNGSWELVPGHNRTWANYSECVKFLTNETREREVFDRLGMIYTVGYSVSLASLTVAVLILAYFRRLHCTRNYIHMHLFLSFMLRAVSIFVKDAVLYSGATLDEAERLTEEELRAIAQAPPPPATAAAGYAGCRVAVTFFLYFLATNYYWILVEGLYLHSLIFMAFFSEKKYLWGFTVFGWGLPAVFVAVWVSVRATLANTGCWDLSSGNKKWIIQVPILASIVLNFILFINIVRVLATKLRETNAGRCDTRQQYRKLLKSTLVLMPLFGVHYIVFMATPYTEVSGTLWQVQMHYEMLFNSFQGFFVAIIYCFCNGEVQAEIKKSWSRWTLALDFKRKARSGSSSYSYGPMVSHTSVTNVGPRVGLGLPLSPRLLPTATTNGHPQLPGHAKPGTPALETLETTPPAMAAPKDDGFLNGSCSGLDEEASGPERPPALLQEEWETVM
T1 sequence (P78324 whole entry, looked up, the tested form may be a part): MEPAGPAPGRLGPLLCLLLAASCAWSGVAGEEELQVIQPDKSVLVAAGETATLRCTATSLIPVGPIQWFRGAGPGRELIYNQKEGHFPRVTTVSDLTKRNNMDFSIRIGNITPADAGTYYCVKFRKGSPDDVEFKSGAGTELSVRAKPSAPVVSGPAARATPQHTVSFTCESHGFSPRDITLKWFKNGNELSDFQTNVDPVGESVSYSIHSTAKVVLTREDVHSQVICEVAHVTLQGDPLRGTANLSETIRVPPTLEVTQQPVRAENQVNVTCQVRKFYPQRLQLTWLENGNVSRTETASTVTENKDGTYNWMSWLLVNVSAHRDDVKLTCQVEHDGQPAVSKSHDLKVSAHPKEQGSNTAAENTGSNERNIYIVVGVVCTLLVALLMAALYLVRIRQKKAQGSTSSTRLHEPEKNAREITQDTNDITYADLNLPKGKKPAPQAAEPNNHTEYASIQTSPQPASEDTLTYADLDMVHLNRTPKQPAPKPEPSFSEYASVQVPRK
T1 sequence (Q08722 whole entry, looked up, the tested form may be a part): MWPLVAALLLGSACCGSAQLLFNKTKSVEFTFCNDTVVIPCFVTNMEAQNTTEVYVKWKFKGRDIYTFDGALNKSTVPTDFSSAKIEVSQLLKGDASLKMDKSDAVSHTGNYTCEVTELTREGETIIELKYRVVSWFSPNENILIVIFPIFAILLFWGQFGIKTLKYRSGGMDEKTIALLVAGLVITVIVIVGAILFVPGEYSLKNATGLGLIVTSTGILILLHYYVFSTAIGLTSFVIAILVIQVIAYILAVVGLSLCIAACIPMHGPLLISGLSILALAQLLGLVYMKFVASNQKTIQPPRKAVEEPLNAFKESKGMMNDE

For `CC(C)(C)NCC(O)c1ccc(O)c(CO)c1` (stereo not given), the Potency result in [1], in assay [5], in assay [6], in [7], in [8] and in assay [9] was “inactive” in each case. Also, the Potency entry in assay [10], in [11], in assay [12], in [13], in assay [14] and in assay [15] was “inactive” in each case. The Potency result in assay [16] and in assay [17] was “inactive” each time. Further, the result in assay [2], in assay [3] and in [4] was inactive.

Consider `N[C@@H]1CONC1=O`, for which the Potency result in assay [1], in [5], in [6], in [7], in assay [8] and in assay [9] was “inactive” in each case. Further, the Potency entry in assay [11], in assay [12], in assay [18], in [19], in [13] and in [14] was “inactive” in each case. Further, the Potency entry in [16] and in assay [17] was “inactive” throughout. Also, the result in assay [2], in assay [3] and in [4] was inactive.

Consider `CCn1cc(C(=O)O)c(=O)c2cc(F)c(N3CCNC(C)C3)c(F)c21` (stereo not given), for which the Potency entry in assay [1], in [5], in [6], in [7], in [8] and in assay [9] was “inactive” in each case. The Potency result in [10], in assay [11], in assay [12], in assay [18], in assay [14] and in [15] was “inactive” throughout. The Potency result in assay [16] and in [17] was “inactive” in each case. Moreover, the outcome in [20], in assay [2], in [3] and in [4] was inactive.

As for `OC(CN1CCC(Cc2ccc(F)cc2)CC1)c1ccc(Cl)cc1` (stereo not given), the Potency result in assay [1], in [5], in [6], in assay [8], in [10] and in assay [12] was “inactive” in each case. Also, the Potency result in [18], in assay [14], in assay [16] and in assay [17] was “inactive” in each case. Besides, the result in [2], in assay [3] and in [4] was inactive.

Turning to `Cc1cn[nH]c1`, the Potency entry in [1], in assay [5], in assay [6], in [7], in assay [8] and in assay [9] was “inactive” throughout. For the same molecule, the Potency result in assay [12], in [18], in [19], in assay [13], in assay [14] and in [16] was “inactive” each time. For the same molecule, the outcome in [2], in assay [3] and in assay [4] was inactive. Also, the Potency in assay [17] is 611 nM (active).

Take `O=NN(CCCl)C(=O)NCCCl`: the Potency entry in assay [1], in assay [5], in assay [6], in assay [7], in assay [8] and in [9] was “inactive” in each case. Further, the Potency entry in [12], in assay [19], in [13], in assay [14], in assay [15] and in [16] was “inactive” each time. For the same molecule, the Potency entry in assay [17] was “inactive”. For the same molecule, the result in assay [2], in assay [3] and in assay [4] was inactive.

Turning to `CNC[C@H](O)c1cccc(O)c1`, the Potency result in assay [1], in assay [5], in [6], in assay [7], in assay [8] and in assay [9] was “inactive” in each case. Also, the Potency result in assay [10], in assay [11], in [12], in assay [13], in assay [14] and in assay [15] was “inactive” in each case. Also, the Potency entry in assay [16] and in assay [17] was “inactive” in each case. Moreover, the outcome in assay [20], in [2], in assay [3] and in assay [4] was inactive.
